# Test results as given in the supplement of paper PMC10720658.
# ± gives the standard deviation of the averaged measurements.
# Tested on: AEK1 (Tb927.3.2440)
# Test: percent reduction in TR-FRET probe signal relative to DMSO control; higher = stronger displacement of ATP-site probe (binding)
# Details: 1 µM; incubation time 1 h
row,Compound,percent reduction in TR-FRET probe signal [%]
1,CC(C)(C)c1cc(C=C(C#N)C#N)cc(C(C)(C)C)c1O [Tyrphostin 9],15.1 ± 1.3
2,O=c1[nH]c2ccccc2n1C1CCN(Cc2ccc(-c3nc4cc5nc[nH]c5cc4nc3-c3ccccc3)cc2)CC1,-9.38 ± 1.6
3,N#CC(C#N)=Cc1ccc(O)c(O)c1,7.98 ± 17
4,CCN1CCN(C(=O)Cc2ccc(Nc3ncc(F)c(Nc4ccc(C(=O)Nc5ccccc5Cl)cc4)n3)cc2)CC1 [Aurora A Inhibitor I],24.1 ± 4.8
5,O=c1[nH]c2ccc(Cl)cc2c(N[C@@H]2CN3CCC2CC3)c1-c1nc2ccccc2[nH]1,25.9 ± 11
6,COc1ccc(N(C(=O)Oc2c(C)cccc2C)c2ccnc(Nc3ccc(N4CCN(C)CC4)cc3)n2)c(OC)c1,12.5 ± 3.4
7,Cn1cc(C2=C(c3cn(C4CCN(Cc5ccccn5)CC4)c4ccccc34)C(=O)NC2=O)c2ccccc21,-6.77 ± 7.9
8,Cc1ccccc1-n1c(Cn2ncc3c(N)ncnc32)nc2cccc(C)c2c1=O,-5.42 ± 2.9
9,C/C(O)=C(\C#N)C(=O)Nc1cc(Br)ccc1Br,-3.29 ± 1.9
10,CC(C)(C)c1cc(C=C(C#N)C#N)cc(Br)c1O,17.3 ± 12
11,COc1ccc2c(c1)/C(=C/c1cnc[nH]1)C(=O)N2,-2.34 ± 5.7
